About 4,000 (25%) of roughly 16,000 compounds were called active. Not shown: some 26% with an inconclusive outcome. The call rests on the fitted dose curve; in most records, active means well fitted curve in the direction sought with a large enough effect; inconclusive means small, poorly fitted or top-dose-only effect, or effect the other way; inactive means no such curve, though single readings can be large or run the other way. These entries were drawn from the full list.
target: Cytochrome P450 2C9 (Homo sapiens) (UniProt P11712); assay: Cytochrome panel assay with activity outcomes; settings: recombinant CYP, pro-luciferin dealkylation, luminescence, p450-cyp2c9; series mostly up to 57.1 µM; activity, negative = inhibition: at the top concentration
Sequence (P11712 whole entry, looked up): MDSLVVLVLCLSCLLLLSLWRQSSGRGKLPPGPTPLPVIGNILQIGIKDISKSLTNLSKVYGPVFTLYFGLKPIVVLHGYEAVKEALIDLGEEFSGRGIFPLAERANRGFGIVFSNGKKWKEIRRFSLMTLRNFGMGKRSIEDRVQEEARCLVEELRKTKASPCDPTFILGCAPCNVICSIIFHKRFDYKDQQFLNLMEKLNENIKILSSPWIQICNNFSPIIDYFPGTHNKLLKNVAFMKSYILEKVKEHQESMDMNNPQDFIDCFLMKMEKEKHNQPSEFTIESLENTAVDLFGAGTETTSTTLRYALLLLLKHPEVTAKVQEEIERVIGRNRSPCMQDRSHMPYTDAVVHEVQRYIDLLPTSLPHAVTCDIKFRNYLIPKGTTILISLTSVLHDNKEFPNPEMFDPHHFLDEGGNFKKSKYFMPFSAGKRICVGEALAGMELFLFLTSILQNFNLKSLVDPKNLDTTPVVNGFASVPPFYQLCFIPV
On the % scale 0 is the no-effect control and ±100 the full control effect.

AC50, active:
CCCNC(=O)OC[C@H]1O[C@@H](CCO/N=C\[C@@H](NS(=O)(=O)c2ccc(C)cc2)[C@H](C)/C=C\CC(=O)OC)C=C[C@@H]1Oc1ccc(OC)cc1 3.98 µM
CCCNc1c(F)c(F)c2c(C)c3ccccc3nc2c1F 15.8 µM
O=C(c1cc(C(F)(F)F)cc(C(F)(F)F)c1)N1CCC[C@@]2(CCN(Cc3ccncc3)C2)C1 0.0794 µM
O=C(c1ccc(C(F)(F)F)cc1)c1c[nH]c(C(=O)NCCCn2ccnc2)c1 1.12 µM
Cc1ccc(SCC(=O)Nc2cccc(NC(=O)c3ccco3)c2)cc1 4.47 µM
C/C(CCC(=O)OC[C@@H]1O[C@H](C#Cc2ccccc2)C=C[C@@H]1Oc1ccc(C)cc1)=N/O[C@@H](C)c1cn([C@H](CO)Cc2ccccc2)nn1 3.16 µM
O=[N+]([O-])c1ccc(N2CCCCC2)c(Cl)c1N1CCCCC1 2.24 µM
O=C(Nc1cccc(C(F)(F)F)c1)N(Cc1ccc(Cl)cc1)CC(O)C(F)(F)F (stereo not given) 8.91 µM
OC(COCc1ccccc1)Cn1cnc2ccccc21 (stereo not given) 12.6 µM
Cc1nc2c(C(=O)NCCC(C)C)c[nH]n2c(=O)c1Cc1ccccc1F 2.82 µM
COc1ccc(CCC(C)Nc2cccc(F)c2)cc1 (stereo not given) 12.6 µM
Cc1cccc(NC(=O)C2(c3ccccc3)CC2(Cl)Cl)c1 (stereo not given) 2 µM
CCN(c1ccccc1)S(=O)(=O)c1ccc(NC(=S)NC(=O)c2ccc(Br)o2)cc1 1.58 µM
COc1cccc(/C=N\NC(=O)C2C(=O)NCC2c2ccccc2)c1O (stereo not given) 14.1 µM
O=C(CCc1ccc(O)cc1)c1c(O)cc(O)cc1O 12.6 µM
Cc1nc2cnc(Oc3ccccc3)nc2n(Cc2cccs2)c1=O 25.1 µM
COC(=O)[C@@]1(Cc2ccccc2)[C@H]2c3cc(C(=O)N4CCCC4)n(Cc4c(CO)[nH]cc(C)c4=O)c3C[C@H]2CN1C(=O)c1ccccc1 1 µM
O=C(Cc1cccs1)N/N=C/C(Br)=C/c1ccccc1 2.82 µM
CCN1CCc2nc(NC(=O)CC(c3ccccc3)c3ccccc3)sc2C1 14.1 µM
COc1cc(C2C(C(=O)OCCC#N)=C(C)NC3=C2S(=O)(=O)c2ccccc23)cc(OC)c1OC (stereo not given) 7.08 µM
CCCNC(=O)OC[C@@H]1O[C@H](CCO/N=C\c2ccc(C(=O)N3[C@H](c4ccc(C)cc4)[C@@H](C)CC[C@H]3C(=O)OC)cc2)C=C[C@@H]1Oc1ccc(OC)cc1 3.98 µM
COc1cc(O)oc1C=Nc1ccc(Cl)cc1 22.4 µM
O/N=C/c1cc(Cl)ccc1OCc1cccc2ccccc12 7.08 µM
CS(=O)(=O)Nc1cccc(-c2cncnc2NCc2ccccc2)c1 0.398 µM
COc1cc(C2C(=O)N(C3CCCC3)CC(=O)N2Cc2ccco2)ccc1OC(C)C (stereo not given) 10 µM
CCOC(=O)c1sc2nc3c(cc2c1N)COC(C)(CC)C3 (stereo not given) 10 µM
Cc1cc(C)c(NC(=O)C(C)Sc2nnc(-c3ccco3)n2-c2ccccc2)c(C)c1 (stereo not given) 10 µM
COc1ccc2c(c1)Cc1sc(NC(=O)c3ccco3)nc1-2 10 µM
CCCNC(=O)CSc1nc(-c2cccs2)cc(C(F)(F)F)n1 2.82 µM
CC(C)C(CCNC(=O)CC(Cc1ccccc1)c1ccco1)c1ccco1 (stereo not given) 2.82 µM
COC(=O)c1cc(NC(=O)N2c3ccccc3Sc3ccccc32)cc(C(=O)OC)c1 3.55 µM
O=C(Nc1ccc(-n2nncc2-c2ccco2)cc1)c1cc2ccccc2oc1=O 2.24 µM
CCN1C(=O)C(CC(=O)Nc2ccc(Br)cc2)N(CCCc2ccccc2)C1=S (stereo not given) 0.708 µM
COCCN=C1Sc2nc3c(C)cccc3cc2CN1Cc1ccco1 4.47 µM
CCn1c2ccccc2c2cnc(N=CN(C)C)c(C#N)c21 14.1 µM

AC50, inactive:
Cn1cnnc1SCC(=O)OCN1C(=O)c2ccccc2C1=O
Cc1oc2c(C)c(O)ccc2c(=O)c1-c1ccc2ccccc2n1
C[C@](N)(C(=O)O)c1ccc(-c2nn[nH]n2)cc1

activity, negative = inhibition, inactive:
O=C1CCc2cc(OCCCCc3nnnn3C3CCCCC3)ccc2N1 -17.9%
Cc1noc(C)c1C(=O)N1CCC2(CCCN(C(=O)Nc3ccccc3)C2)CC1 3.13%
CN(C)CC(CN(C)C)c1ccccn1 -2.56% [at 11.4 µM]
Cc1ccccc1[C@@H](OCCN(C)C)c1ccccc1 -17.5%
CC(C)(C)OC(=O)N1CCCC1C(=O)NCCc1ccccc1 (stereo not given) -29.8%
NC(=O)N1c2ccccc2C=Cc2ccccc21 -13.6% [at 25.6 µM]
Cc1cc(NC(=O)c2nn(C)c(C)c2[N+](=O)[O-])no1 -8.43%
O=C(C1CCN(S(=O)(=O)N2CCOCC2)CC1)N1CCN(Cc2ccccc2)CC1 -10.1%
O=C1[C@@H]2[C@H]3[C@H](O)[C@H](O)C/C(=N/OC[C@@H](O)COCc4ccco4)[C@H]3CC[C@H]2C(=O)N1c1ccc(F)cc1F -12.6% [at 11.4 µM]
CCSC[C@@H](N)C(=O)O 4.58% [at 11.4 µM]
COc1ccc(CNc2ncnc3ccc(-c4cccnc4)cc23)c(OC)c1 -24.5% [at 2.29 µM]
CN(Cc1ccco1)c1cc(-c2ccccc2C(F)(F)F)ncn1 9.45% [at 2.29 µM]
CN(C)CCN(c1ccccn1)c1ccccn1 0.501% [at 11.4 µM]
O=C1[C@H]2[C@H]3[C@H](O)[C@H](O)C/C(=N/OCc4ccccc4)[C@@H]3CC[C@@H]2C(=O)N1Cc1ccc2c(c1)OCO2 -27.6% [at 11.4 µM]
Cn1c(=O)c2c(nc(N3CCN(c4ccccn4)CC3)n2Cc2ccc(Cl)cc2Cl)n(C)c1=O -25.2%
COc1cc2nc(N3CCN(C(=O)OCc4ccccc4)[C@H](C(=O)NC(C)(C)C)C3)nc(N)c2cc1OC -9.68%
CN1[C@@H]2CC[C@H]1CC(OC(=O)c1c[nH]c3ccccc13)C2 (stereo not given in full) -7.96%
N#Cc1cccc(NC(=O)N2CCCC3(CCN(C(=O)c4csnn4)CC3)C2)c1 0.0244%
CCOc1ccc(C2C(C(=O)O)c3ccccc3C(=O)N2CCN2CCOCC2)cc1 (stereo not given) 7.76%
CC(C)(N=NC(C)(C)C1=NCCN1)C1=NCCN1 3.47% [at 11.4 µM]
Cc1[nH]c2c(C)ccc(C)c2c1CC(=O)O -16.5% [at 11.4 µM]
COc1cccc(Nc2ncc3nc(CCc4ccccc4)c(=O)n(Cc4cccs4)c3n2)c1 11%
O=C(c1cc(C(F)(F)F)cc(C(F)(F)F)c1)N1CCC[C@@]2(CCN(c3ccncc3)C2)C1 -26.6%
COc1ccccc1CNc1ncnc2ccc(-c3cccnc3)cc12 6.62% [at 2.29 µM]
O=C(c1ccncc1)N1CCC2(CCN(Cc3nccs3)CC2)CC1 2.77%
COc1ccc(-n2nnnc2SCC(=O)Nc2ccccc2)cc1 -16.3%
O=C(O)/C=C\C(=O)NCc1ccccc1 3.41%
Nc1ncnc2c1nc(Sc1ccc(Cl)cc1)n2[C@@H]1O[C@H]2COP(=O)(O)O[C@@H]2[C@H]1O -10%
C[N+](C)(CCCCCC[N+](C)(C)CCCN1C(=O)c2cccc3cccc(c23)C1=O)CCCN1C(=O)c2cccc3cccc(c23)C1=O 10.1%
CN(C)C(=O)c1ccc(-c2ccc3ncnc(NCc4ccccc4)c3c2)cc1 13.4% [at 2.29 µM]
Cc1ccc(S(=O)(=O)NC(=O)NN2C[C@H]3CCC[C@@H]3C2)cc1 16.2% [at 25.6 µM]
O=C(Nc1ccccc1)N1CC2(CCN(C(=O)c3cnccn3)CC2)C1 9.15%
Cc1noc(C)c1-c1cc(Nc2ccc(F)cc2)ncn1 -1.17% [at 2.29 µM]
CCn1c(SCc2cccc(C)c2)nnc1-c1ccc(C)cc1 -21.7%
O=C1Nc2ccccc2C1=Nc1ccc(S(=O)(=O)Nc2nccs2)cc1 8.43% [at 11.4 µM]
O=C(NC[C@@H](O)CO)c1c(I)c(C(=O)NC[C@@H](O)CO)c(I)c(N(CCO)C(=O)CO)c1I 16.1% [at 25.6 µM]
O=C(O)CC[C@@H](C(=O)O)N1C(=O)[C@@H]2[C@@H]3CC[C@H](C3)[C@@H]2C1=O 12.5% [at 11.4 µM]
O=C(O)CC[P+](c1ccccc1)(c1ccccc1)c1ccccc1 8.46% [at 11.4 µM]
COc1cc(C)cc2c(-c3c(O)cc(O)c4c3C[C@H](C)N[C@@H]4C)cc(-c3cc(-c4c(O)cc(O)c5c4C[C@H](C)N[C@@H]5C)c4cc(C)cc(OC)c4c3O)c(O)c12 -22.5% [at 11.4 µM]
CS(=O)(=O)Nc1cccc(-c2ccc3ncnc(NCc4cccnc4)c3c2)c1 -11.8% [at 2.29 µM]
O=S(=O)(c1ccc(Br)cc1)N1CCN(S(=O)(=O)c2ccc(Br)cc2)CC1 25.6% [at 11.4 µM]
O=C(Nc1ccccc1)N1CC[C@@]2(CCCN(C(=O)c3cc(C(F)(F)F)cc(C(F)(F)F)c3)C2)C1 0.313%
COc1cc(OC)c2nc(C)c3c(c2c1)N(c1ccc(O)cc1)CC3 -9.41%
CC(=O)OC[C@@H]1O[C@H](CCO/N=C\[C@@H](C)[C@H](OCc2ccccc2)C(C)C)C=C[C@@H]1OC(C)=O -15.4% [at 11.4 µM]
COc1ccccc1CN1CC[C@@]2(CCCN(C(=O)c3cccn3C)C2)C1 -0.791%
Cn1cnc2c(NCc3ccccc3)nc(NCCO)nc21 22.9%
C/C(CCN1CCCc2nc(C)c(C)cc21)=N\OC[C@@H](C)[C@H](OCc1ccccc1)C(C)C 24.5% [at 11.4 µM]
CN(C/C=C\c1ccccc1)Cc1cccc2ccccc12 -24.2% [at 25.6 µM]
O=C1COC(c2ccccc2O)=NN1CCCN1CCCC1 2.77% [at 11.4 µM]
Cc1cc(C)c2c(SCc3ccc(Cl)cc3Cl)nc(N)nc2n1 -3.34% [at 11.4 µM]
Cc1cc2c(cc1C)NC(c1nc3ccccc3[nH]1)C1=C(CC(C)(C)CC1=O)N2 (stereo not given) -6.82%
COc1ccc(C)cc1NC(=O)CSc1nnc(-c2ccc(OC)c(OC)c2)n1N -24.7%
Cc1cccc(C)c1OCC(O)CNC(C)(C)C (stereo not given) -10.3%
O=C(O)/C=C\C(=O)Nc1ccccn1 25.1% [at 11.4 µM]
O=c1c(-c2ccc(F)cc2)nc2cnc(N3CCNCC3)nc2n1-c1ccccc1 -29.9%
CCCC(=O)Nc1nnc(SCC(=O)NCc2cccs2)s1 -19.5%
CN1CCN(CCc2ccc(Cl)c(Cl)c2)CC1 -18.2%

Source: PubChem BioAssay AID1851 (National Center for Advancing Translational Sciences (NCATS), 2009)
